An excerpt weighted towards active compounds, which were near 1.9% of everything screened.
MLLE-PAM2 inh: blocks PAM2 peptide binding to the PABP1 MLLE domain. inhibition, % at 20 µM. actives 0.36% (n = 360,000). GST-MLLE / FITC-PAM2 fluorescence polarization. AID 588489; in the data active = inhibition above about 35%, passing the limit was not always enough
14-3-3 Bad inh: disrupts binding of bovine 14-3-3 zeta to phospho-Bad peptide | TR-FRET 14-3-3zeta/Dy647-pBad peptide displacement, 1 h | inhibition, % at 21.7 µM | actives 0.71% (n = 220,000);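 active = inhibition above about 70%, limit read from the data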
Target sequence (P63103 whole entry, looked up): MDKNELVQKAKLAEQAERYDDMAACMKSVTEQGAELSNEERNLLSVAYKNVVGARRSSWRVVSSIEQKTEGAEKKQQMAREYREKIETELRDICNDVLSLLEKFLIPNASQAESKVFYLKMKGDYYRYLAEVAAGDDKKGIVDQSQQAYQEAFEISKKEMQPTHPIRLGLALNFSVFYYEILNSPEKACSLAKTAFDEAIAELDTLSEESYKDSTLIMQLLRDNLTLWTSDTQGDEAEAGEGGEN
eIF4H inh: inhibitors of RNA binding by human eIF4H. eIF4H fluorescence polarization binding assay. inhibition, % at 35 µM. actives 0.94% (n = 290,000);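 note: calls also rest on retests at 20 µM and on dose response follow-up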
PABP FP inh: blocks human PABP binding to poly(A) RNA. P11940. fluorescence polarization. calls only at 35 µM. actives 1% (n = 290,000);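 note: calls also rest on retests at 20 µM and on dose response follow-up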
eIF4E-4G inh: eIF4E/eIF4G interaction inhibition in translation initiation; P63073+Q04637; TR-FRET eIF4E-eIF4GI(517-606) binding, 2 h; inhibition, % at 21.7 µM; actives 0.37% (n = 220,000); AID 782;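 active = inhibition above about 30%, limit read from the data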
Large screens that a line does not name were inactive; ! = a repeat was not active; [ ] = another dose, or the depositor's remark. Unless noted, the rule behind the calls is not given here.

CC1(C(=O)NS(=O)(=O)c2ccc3c(c2)CCO3)CCN1C(=O)C1(c2ccc(Cl)cc2)CCC1 (centres undefined)	none (no result: 14-3-3 Bad inh, eIF4H inh, PABP FP inh, eIF4E-4G inh)
Cc1cc2c(c(=O)o1)C(Cc1ccccc1)C(C#N)=C(N)O2 (centres undefined)	eIF4H inh 70, PABP FP inh active
Nc1ccc(S(=O)(=O)N2CCC(Cc3ccccc3)CC2)cc1	none (no result: 14-3-3 Bad inh, eIF4E-4G inh)
C=C(C)C(=O)Nc1cccc(C2=NOC3(C2)C[C@H](C(N)=O)N(C(=O)c2ccccc2)C3)c1 (some centres undefined)	eIF4H inh 91, PABP FP inh active
CC(=O)N1CCN(S(=O)(=O)c2cccc(C(=O)NCCC3=CCCCC3)c2)CC1	none (no result: 14-3-3 Bad inh, eIF4H inh, PABP FP inh, eIF4E-4G inh)
Nc1c(C(=O)N2CCCCCC2)oc2ccccc12	none (no result: 14-3-3 Bad inh, eIF4E-4G inh)
Cc1cccc(NC(=O)CSc2ccc(-c3ccccn3)nn2)c1C	none
O=C(NCCO)/C(=C\c1cccs1)NC(=O)c1cccs1	PABP FP inh active
c1ccc(CCCN2CCOCC2)cc1	none (no result: 14-3-3 Bad inh, eIF4E-4G inh)
COc1cc(SC)ccc1C(=O)N1CCN(Cc2ccc3c(c2)OCO3)CC1	none (no result: 14-3-3 Bad inh, eIF4E-4G inh)
Cc1onc(-c2ccccc2Cl)c1C(=O)NCc1ccco1	eIF4H inh 95, PABP FP inh active
CCCCn1c(N)c(N(CCOC)C(=O)c2ccc(-c3ccc(C(C)=O)cc3)o2)c(=O)[nH]c1=O	none (no result: 14-3-3 Bad inh, eIF4H inh, PABP FP inh, eIF4E-4G inh)
CC1C(=O)N(Cc2cn(Cc3ccco3)nn2)CCS(=O)(=O)N1Cc1ccc(-c2ccc(Cl)cc2)cc1 (centres undefined)	none (no result: 14-3-3 Bad inh, eIF4H inh, PABP FP inh, eIF4E-4G inh)
Cn1c(SCC(=O)N2CCCC2)nc2ccccc21	eIF4H inh active
COc1ccc(Cl)cc1NC(=O)C(C)N1CCN(C/C=C/c2ccccc2)CC1 (centres undefined)	14-3-3 Bad inh 76
Cc1cc(C(=O)Nc2sc(C)c(C)c2C#N)no1	none
Cc1ccc2nc3c(c(N)c2c1)CCN3C	none (no result: 14-3-3 Bad inh, eIF4E-4G inh)
O=C(O)CCN1C(=O)/C(=C/c2ccc(-c3nc4ccccc4s3)o2)SC1=S	eIF4H inh inconclusive, PABP FP inh inconclusive
Cc1cccc(-c2nnc(SCC(=O)C(C)(C)C)n2C)c1	none
O=C(CCC(NC(=O)OCc1ccccc1)C(=O)OCC(=O)N1CCCCC1)OCC(=O)N1CCCCC1 (centres undefined)	none
Cc1c(/C=N/n2cnnc2)c2ccccc2n1C	14-3-3 Bad inh 71.4[fluorescence artefact?]
COc1ccc(/C=C2\Sc3ccc(C(=O)N4CCCC4)cc3N(C)C2=O)cc1OC	MLLE-PAM2 inh 38 (no result: 14-3-3 Bad inh, eIF4H inh, PABP FP inh, eIF4E-4G inh)
CCC1(c2ccccc2)NC(=O)N(CC(=O)Nc2ccc(Cl)c(S(=O)(=O)N3CCCCC3)c2)C1=O (centres undefined)	none (no result: 14-3-3 Bad inh, eIF4H inh, PABP FP inh, eIF4E-4G inh)
COc1cc(/C=C/C(=O)Nc2nnc(CC(C)C)s2)cc(OC)c1OC	none
Cc1nn(-c2cccc(Cl)c2)c2nc(-c3ccco3)cc(C(=O)O)c12	eIF4H inh 80, PABP FP inh active
C/C=C(\C)C(=O)N1CC2(CC(c3cccc(NC(=O)CC(c4ccccc4)c4ccccc4)c3)=NO2)C[C@H]1C(N)=O (some centres undefined)	eIF4E-4G inh 88 (no result: MLLE-PAM2 inh)
COc1ccc(N(CCN2C(=O)c3ccccc3C2=O)C(=O)c2cccc([N+](=O)[O-])c2)cc1	eIF4H inh active, PABP FP inh active
Cc1ccc(S(=O)(=O)Nc2c(C)n(C)n(-c3ccccc3)c2=O)cc1C(=O)NCc1ccccn1	eIF4E-4G inh 84
COc1ccc(C(=S)N2CCC(C(N)=O)CC2)cc1Br	MLLE-PAM2 inh 41.9
N#Cc1c(-c2cccc(Cl)c2)[nH]c(=S)[nH]c1=O	MLLE-PAM2 inh 52.5
Cc1ccc(S(=O)(=O)N2CCN(C(=O)CN3C(=O)c4ccc([N+](=O)[O-])cc4C3=O)CC2)c(C)c1	none (no result: 14-3-3 Bad inh, eIF4H inh, PABP FP inh, eIF4E-4G inh)
COc1ccccc1N1CCN(S(=O)(=O)CCNC(=O)CCc2ccccc2)CC1	none (no result: 14-3-3 Bad inh, eIF4H inh, PABP FP inh, eIF4E-4G inh)
COC(CNC(=O)C1CCN(S(=O)(=O)c2cccc3nsnc23)CC1)OC	none (no result: 14-3-3 Bad inh, eIF4E-4G inh)
COc1cccc(/C=N/Nc2ncnc3c2[nH]c2ccc(C)cc23)c1OC	14-3-3 Bad inh 88
O=C(NC1CC1)c1cc(-c2ccco2)nc2ccccc12	14-3-3 Bad inh 83, eIF4H inh 98, PABP FP inh active, eIF4E-4G inh 57
Cc1cc(C)n(CC(=O)N/N=C/c2ccccn2)n1	none
COc1ccc(Cl)c2sc(N(CCN(C)C)C(=O)CCS(=O)(=O)c3ccc(C)cc3)nc12	none (no result: 14-3-3 Bad inh, eIF4H inh, PABP FP inh, eIF4E-4G inh)
COC(=O)CCCC1=CC2=CC(=O)C(C)(OC(=O)CCc3ccccc3)C(=O)C2=CO1 (centres undefined)	eIF4H inh inconclusive, PABP FP inh inconclusive
c1cnc(N2CCN(Cc3ccc4c(c3)OCO4)CC2)nc1	eIF4H inh 51!, PABP FP inh active!
O=c1c2c([nH]c3ccccc13)C(=C1CCCC1)CC2	eIF4H inh 82, PABP FP inh active
Cc1ccc(S(=O)(=O)C(C#N)c2nc3ccccc3nc2N2CCN(C)CC2)cc1 (centres undefined)	eIF4H inh inconclusive
Cc1cccc(C)c1NC(=O)Nc1cccs1	none
CCCCNC(=S)N(Cc1ccco1)Cc1cc2cc3c(cc2[nH]c1=O)OCCO3	none
CCC(=O)Nc1nc(C)c(-c2csc(Nc3ccc(C(=O)O)cc3)n2)s1	none (no result: 14-3-3 Bad inh, eIF4E-4G inh)
COc1cc(-c2nnc(SCC(=O)c3cc(C)n(CC4CCCO4)c3C)o2)cc(OC)c1OC (centres undefined)	eIF4H inh 70, PABP FP inh active
NC(N)=NC(=S)Nc1ccc(Cl)cc1	MLLE-PAM2 inh 44.5
O=C(NC(=S)Nc1ccc2c(c1)OCCO2)c1cccc(Br)c1	MLLE-PAM2 inh 40
O=C1C(=Cc2cccn2-c2ccccc2)C(=O)c2ccccc21	14-3-3 Bad inh 82[fluorescence artefact?], eIF4H inh inconclusive
COc1ccc(C(CNC(=O)C2COc3ccccc3O2)N2CCCC2)cc1 (centres undefined)	none (no result: 14-3-3 Bad inh, eIF4H inh, PABP FP inh, eIF4E-4G inh)
O=c1c2cccc3c(N4CCOCC4)ccc(c32)c2nc3ccccc3n12	PABP FP inh active (no result: MLLE-PAM2 inh, 14-3-3 Bad inh, eIF4E-4G inh)
Cc1ccc(C(=O)NC(=S)Nc2c(C)ccc3nsnc23)cc1	none
O=C(COC(=O)C1CCN(S(=O)(=O)c2cc([N+](=O)[O-])ccc2Cl)CC1)Nc1ncc(Cl)cc1Cl	eIF4H inh 70, PABP FP inh active
CCOC(=O)N1CCN(C(=O)CSCc2nc(-c3ccccc3F)oc2C)CC1	MLLE-PAM2 inh 45.4
C=CCNC(=O)C(C#N)c1nc2ccccc2nc1N1CCN(Cc2ccccc2)CC1 (centres undefined)	none
COC(=O)c1ccc(NC(=O)CNc2ccccc2)cc1	none
O=C(O)Cn1nc2ccccc2n1	none
Nc1ccc2nc(-c3cc(Cl)c(N)c(Cl)c3)[nH]c2c1	eIF4E-4G inh 39[fluorescence artefact?]
Cc1c(O)nc(SCC(=O)Nc2ccc3c4c(cccc24)CC3)n(-c2ccc(F)cc2)c1=O	MLLE-PAM2 inh 40
COc1ccc(-c2c(C)nn(Cc3ccccc3)c2N)cc1	14-3-3 Bad inh 85.9
C=C(C)C(=O)Nc1cccc(C2=NOC3(C2)C[C@@H](C(N)=O)N(C(=O)C(=C)C)C3)c1 (some centres undefined)	eIF4H inh 93, PABP FP inh active
O=C(Nc1nc(=O)c2ccccc2s1)c1ccc(Cl)cc1	none
CCC(=O)NCc1cc(-c2nn(C)c(=O)c3ccccc23)ccc1C	none
OCCN(Cc1ccccc1)Cc1cccc(Cl)c1Cl	14-3-3 Bad inh 88
CCSCc1nnc(SCC(=O)Nc2nc3ccccc3s2)n1C	eIF4H inh 3.0, PABP FP inh active
CC(C)(C)c1cc(CN2CCCC(O)C2)c(O)c(C(C)(C)C)c1 (centres undefined)	14-3-3 Bad inh 73.2
CCN(CC(=O)Nc1ccc(OC)cc1)C(=O)c1ccc2c(=O)n3c(nc2c1)CCC3	none (no result: 14-3-3 Bad inh, eIF4H inh, PABP FP inh, eIF4E-4G inh)
O=C1NC(=S)N/C1=C\c1ccccc1OCc1ccc(C(=O)O)cc1	none
CN1CCN(CCOc2cccc(Cl)c2)CC1	14-3-3 Bad inh 73
Cc1nc2c(nnn2Cc2ccccc2)c(=O)[nH]1	none

Source: PubChem BioAssay
